Screens (PubChem)
VP16 counter = Gal4-VP16 reporter inhibition counter-screen; Drosophila S2 Gal4-VP16 UAS-luciferase, luminescence, 20 h; Potency, µM (top dose mostly 53.6 µM), for inactives: top-dose activity, negative = inhibition, most hits filed as inhibitors; actives 3.5% (n = 310,000); AID 2546;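 further: Gal4-VP16 expression switched on by copper sulfate through the metallothionein promoter; nearly all actives have a fitted effect of over 50% in size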
RORgamma inh = blocks mouse ROR gamma transcriptional activity. P51450. Drosophila S2 Gal4-RORgamma UAS-luciferase reporter, 20 h. Potency, µM (highest dose often 53.6 µM), inactives show at the top dose activity change, negative = inhibition, most hits filed as inhibitors. actives 5.4% (n = 310,000). AID 2551; further: nearly all actives have a fitted effect of over 60% in size
Target sequence (P51450 whole entry, looked up, the tested form may be a part): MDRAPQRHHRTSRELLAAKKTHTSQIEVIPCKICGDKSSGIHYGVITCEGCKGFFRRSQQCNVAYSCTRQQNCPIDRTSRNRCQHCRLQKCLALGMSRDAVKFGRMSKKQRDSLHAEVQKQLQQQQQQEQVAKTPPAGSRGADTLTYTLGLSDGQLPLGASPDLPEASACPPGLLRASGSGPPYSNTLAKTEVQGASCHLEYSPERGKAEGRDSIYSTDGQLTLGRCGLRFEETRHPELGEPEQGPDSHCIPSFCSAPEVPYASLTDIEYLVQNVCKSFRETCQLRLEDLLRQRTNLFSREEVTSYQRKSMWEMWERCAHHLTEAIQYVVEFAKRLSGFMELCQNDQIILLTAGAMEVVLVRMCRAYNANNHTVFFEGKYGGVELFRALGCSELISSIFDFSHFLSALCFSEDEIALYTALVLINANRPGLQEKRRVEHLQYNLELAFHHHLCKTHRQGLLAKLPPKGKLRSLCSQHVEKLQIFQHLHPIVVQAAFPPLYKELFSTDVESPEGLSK
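Stably transfected Drosophila Schneider cells are the test system, with ROR gamma fused to Gal4 and luciferase under UAS control; luminescence is read after 20 hr of 700 uM copper sulfate induction at ambient temperature.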
KinaseGlo FLuc = blocks Kinase-Glo luciferase, a counter-screen artifact; actives 0.28% (n = 200,000); Potency, µM (titrated, usually from 38.3 µM), for inactives: top-dose activity change, negative = inhibition, actives largely listed as inhibitors; Q27757; Kinase-Glo luciferase, ATP luminescence, 8 min; further: nearly all actives have a fitted effect of over 60% in size
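Compounds were added to a substrate mix at pH 7.2 (50 mM imidazole, 10 uM ATP, within the enzyme's linear range), followed by Kinase-Glo detection reagent; luminescence was measured after 8 minutes at ambient temperature.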
Numbers without * were called inactive; ? = inconclusive; / = no result given; [ ] = another dose, or the depositor's remark. This is a sample that favours compounds with a hit; in the whole collection about 6.4% have one here. The call rests on the fitted dose curve; in most records, active means well fitted curve in the direction sought with a large enough effect; inconclusive means small, poorly fitted or top-dose-only effect, or another doubt; inactive means no such curve, though single readings can be large; an effect the other way counts as inactive or inconclusive. On the % scale 0 is the no-effect control and ±100 the full control effect; potency means the concentration at half of the fitted maximal effect.

SMILES | VP16 counter | RORgamma inh | KinaseGlo FLuc
COc1ccccc1NC(=S)N1CCN(C(=O)C2CCCO2)CC1 (stereo not given) | -4% | -13% | -1%
COc1cccc(C(=O)NC(=S)Nc2cccnc2)c1 | -25% | ? | -6%
C[C@@H](NC(=O)[C@@H]1Cc2ccccc2CN1C(=O)OC(C)(C)C)C(=O)NC1CCCC1 | -19% | 3% | /
NC(N)=Nc1nc(-c2ccccc2)c2cc(F)ccc2n1 | -8% | -27% | -3%
Cc1ccc(-n2c(-c3ccc(Cl)cc3Cl)n[nH]c2=S)cc1 | 5µM* | 3.2µM* | /
Cc1c(Cl)cccc1NC(=S)NCCc1ccc(S(N)(=O)=O)cc1 | 11% | 8% | 0%
COc1ccc(NC(=S)NCCC2=CCCCC2)cc1OC | 13µM* | 2.5µM* | 4%
COCCn1c(=O)c(-c2cccs2)nc2cnc(OC)nc21 | 5% | -10% | /
COc1cc(CNn2cn[nH]c2=S)cc(Cl)c1OCc1ccc(F)cc1 | 4µM* | 7.1µM* | 1%
CC(C)CCNC(=O)C(=O)NCc1ccccc1 | ? | 0% | /
Cc1ccccc1NC(=S)N1CCCC1 | -5% | -33% | 3%
CC(C)(C)c1ccc(C(=O)NNC(=S)NCc2ccco2)cc1 | -25% | 10µM* | /
O=C(CCCN1C(=O)/C(=C/c2ccccc2Cl)SC1=S)NNC(=O)c1ccccc1 | 7.1µM* | 3.2µM* | -9%
O=C(/C=C/c1ccc(F)cc1)NC(=S)N1CCOCC1 | 3% | 8% | 0%
Cc1ccc2[nH]c(C)c(CC(=O)NCc3ccccc3)c2c1 | 5% | -1% | /
CCc1ccc(N2CN(Cc3ccco3)CNC2=S)cc1 | ? | 3.5µM* | /
Cc1cccc(NC(=O)CCC(=O)N/N=C/c2ccncc2)c1 | ? | 22% | 0%
O=S(=O)(Nc1ccccn1)c1cc(Cl)ccc1Cl | 2% | 9% | /
N#Cc1cccc(-c2nc3cnc(N4CCOCC4)nc3n(C3CC3)c2=O)c1 | -7% | -22% | /
COc1ccc(C)cc1S(=O)(=O)NCCC1=CCCCC1 | 11µM* | -11% | -3%
O=CCCCC=O | 2% | -9% | /
Nc1nccc(/C=C/c2c(F)cccc2Cl)n1 | -5%[10 µM] | -26% | -3%
CN(C)c1ccc(/C=N/N2C(=S)SC(C)(C)C2N(O)C(=O)Nc2ccc([N+](=O)[O-])cc2)cc1 (stereo not given) | -4% | 7.9µM* | -5%
CCOc1ccc(C(=O)NC(C(=O)NCc2cccnc2)C(C)C)cc1 (stereo not given) | -3% | 0% | /
C=CCSc1n[nH]c(-c2cccs2)n1 | ? | 11µM* | /
SMILES | VP16 counter | RORgamma inh | KinaseGlo FLuc
Cc1cc(NC(=O)CCCN2C(=O)/C(=C\c3cccs3)SC2=S)no1 | 13µM* | -44% | 3%
CCC(C(=O)O)P(=O)(c1ccc(Cl)cc1)c1ccc(Cl)cc1 (stereo not given) | 3% | -2% | 3%
COc1ccc(NC(=O)C(Cl)=C(Cl)Cl)cn1 | 0% | 2% | -4%
CCOC(=O)C[C@@H](C(=O)OCC)[C@@H]1CCCCC1=O | -1%[10 µM] | 23%[10 µM] | /
O=C(c1cc(-c2ccc(Br)cc2)on1)N1CCc2ccccc2C1 | -5% | 25% | /
O=C(NNC(=S)Nc1ccccc1)C1CC1 | 0% | ? | -2%
CC(=O)/C=C/n1c(=S)oc2ccccc21 | 3.2µM* | 2.8µM* | -6%
CC(/C=C/c1ccccc1)=N\NC(=O)c1ccc(Br)cc1 | 0.89µM* | 0.5µM* | 2%
CC/C(O)=C(\C#N)c1nnc2n1CCCCC2 | ? | 13µM* | -1%
CC(C)N(C(=S)Nc1cc(S(=O)(=O)N2CCOCC2)ccc1Cl)c1ccccc1 | -4% | 2% | 4%
COc1cccc(CN2CCNC(=O)C2CC(=O)NCCc2nc(C)c(C)s2)c1OC (stereo not given) | -4% | 9% | -4%
COc1cc(C(=O)Nc2cccc3ncccc23)cc(OC)c1OC | -14% | 35µM* | -12%
COc1cc(/C=N/NC(=O)CC(=O)NC2CCCCC2)ccc1O | -2% | -2% | /
Cc1nc(N2CCCCC2)c2c(C)c(C(=O)Nc3ccc4c(c3)OCCO4)sc2n1 | -24% | 30% | /
O=C(Nc1nc2ccccc2[nH]1)c1ccccc1[N+](=O)[O-] | 22µM* | 8.9µM* | 1%
NNC(=O)CNC(=O)c1ccccc1F | 1% | ? | 1%
Cc1n[nH]c(C)c1CCCCOc1ccccc1 | ? | 16µM* | 1%
CCC1CCCCN1C(=O)c1cc(COc2ccc3ncccc3c2)on1 (stereo not given) | 2.8µM* | ? | /
